This is a sample that favours compounds with a hit; in the whole collection about 3.7% have one here.
B2AR arrestin: recruits beta-arrestin to the human beta2-adrenergic receptor. P07550. beta-arrestin recruitment to beta2AR, cell-based reporter. Potency, µM (titrated, usually from 46.1 µM), without a hit: top-dose activation, hits mostly activators. 0.02% of 330,000 active. AID 492947;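 further: potency means the concentration at half of the fitted maximal effect; 0% = DMSO controls and full agonism = EC100 isoproterenol or metaproterenol; nearly all actives have a fitted effect of over 65% in size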
BRCA1 expr up: activators of BRCA1 expression; MCF7-BRCA1-FFLuc reporter, luminescence, 48 h; response scale: scaled: vehicle 0%, 10 µM genistein 100%; 1.1% of 380,000 active; Potency, µM (series often up to 46.1 µM), inactives show at the top dose activation, most hits filed as activators; further: potency means the concentration at half of the fitted maximal effect; nearly all actives have a fitted effect of over 80% in size
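MCF7-BRCA1-FFLuc cells, 2000/well in phenol-red-free MEM, attached 2 h then treated 48 h at 37 C. Luciferase luminescence read 15 min after reagent; normalized to genistein maximum activation (10microM) and DMSO, concentration-response fitted.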
PTHR1 agonist: agonists of human PTHR1 parathyroid hormone receptor. 0.075% of 410,000 active. HEK293 GP2 PTHR1 cells, GloSensor cAMP luminescence, 1 h. Potency, µM (doses to about 115 µM), without a hit: at the highest dose activation, usual class: activators. AID 743266. Q03431; further: potency means the concentration at half of the fitted maximal effect; nearly all actives have a fitted effect of over 55% in size
Target sequence (Q03431 whole entry, looked up): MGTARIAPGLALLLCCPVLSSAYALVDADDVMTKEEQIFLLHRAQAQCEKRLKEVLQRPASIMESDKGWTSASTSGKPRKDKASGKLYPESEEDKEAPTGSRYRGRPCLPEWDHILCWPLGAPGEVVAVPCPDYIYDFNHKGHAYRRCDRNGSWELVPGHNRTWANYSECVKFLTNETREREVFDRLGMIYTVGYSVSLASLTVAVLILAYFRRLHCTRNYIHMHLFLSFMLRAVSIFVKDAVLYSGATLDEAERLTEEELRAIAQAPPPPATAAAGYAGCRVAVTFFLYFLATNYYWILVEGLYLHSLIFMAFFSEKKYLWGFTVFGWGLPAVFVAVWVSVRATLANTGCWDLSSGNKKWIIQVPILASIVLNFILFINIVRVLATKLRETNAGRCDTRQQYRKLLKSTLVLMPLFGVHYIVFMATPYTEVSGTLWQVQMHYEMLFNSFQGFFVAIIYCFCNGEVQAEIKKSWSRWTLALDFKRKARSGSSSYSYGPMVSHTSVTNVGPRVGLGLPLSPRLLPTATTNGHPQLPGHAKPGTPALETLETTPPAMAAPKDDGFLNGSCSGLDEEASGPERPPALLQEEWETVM
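HEK-293-derived GP2 cells expressing PTHR1 and a GloSensor cAMP reporter, 3,000/well, plated overnight, given luciferin plus IBMX (each 0.5 mM as added) for 1 h at 37 °C, then compound for 1 h at 37 °C. Luminescence was read after 15 min at room temperature.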
RGS4 inh: blocks human RGS4-accelerated GTP hydrolysis. P49798. Transcreener GDP fluorescence polarization, RGS4-accelerated GTP hydrolysis. Potency, µM (doses to about 114 µM), without a hit: at the highest dose activity change, negative = inhibition, usual class: inhibitors. 0.039% of 390,000 active; further: potency means the concentration at half of the fitted maximal effect; on the % scale 0 is the no-effect control and ±100 the full control effect; nearly all actives have a fitted effect of over 75% in size
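MLSMR compounds (23 nl, pin-transferred) preincubated 10 min at room temperature with a 500nM (2x) first reagent, then RGS4 at 900nM (2x) plus Transcreener GDP mix added; fluorescence polarization (620/688 nm) read before and after 90 min at 30 °C.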
D3 ag: activates the human D3 dopamine receptor; P35462; D3R DiscoveRx beta-arrestin cells, luminescence, 90 min; max activation, %; 0.58% of 410,000 active; in the data active means max activation above about 30%; further: 0% is about no effect
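Agonist-mode cell screen: cells plated at 1500/well and incubated overnight at 37 °C, then exposed to library compounds for 90 min at 37 °C. Detection reagent was added for 30–60 min at room temperature, and luminescence was read.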
D3 antag: antagonists of human D3 dopamine receptor; 2.5% of 360,000 active; P35462; D3R cells, DiscoveRx beta-arrestin luminescence, antagonist mode; hits give low values; max response, negative = inhibition, %; in the data active means max response below about -50%; inconclusive means no clear call, values can overlap the other calls; further: on the % scale 0 is the no-effect control and ±100 the full control effect
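Cells expressing the human receptor were seeded at 1500 cells/well, incubated overnight at 37 degrees C in 5% CO2, then exposed to library compounds with dopamine controls for 90 minutes at 37 degrees C before luminescent detection.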
Numbers without * were called inactive; i = inactive; ? = inconclusive; nt = not tested or not shown; [ ] = another dose, or the depositor's remark. Unless noted, the call rests on the fitted dose curve; in most records, active means well fitted curve in the direction sought with a large enough effect; inconclusive means small, poorly fitted or top-dose-only effect, or another doubt; inactive means no such curve, though single readings can be large; an effect the other way counts as inactive or inconclusive.

SMILES	B2AR arrestin	BRCA1 expr up	PTHR1 agonist	RGS4 inh	D3 ag	D3 antag
COc1ccc2oc(=O)c(C(=O)NCCc3c(C)[nH]c4c(Cl)cccc34)cc2c1	nt	0%	-16%	-17%	5	nt
C[C@@H](NC(=O)c1nc[nH]c1C(=O)N[C@@H](Cc1ccccc1)C(=O)OC(C)(C)C)c1ccccc1	0%	-47%	-16%	-32%	0	-25
N#CCCCc1cn(-c2nc3ccccc3s2)nn1	nt	10µM*	-42%	nt	3	5
CC1(c2nc3ccccc3[nH]2)CCC(=O)N1Cc1ccc(F)cc1 (stereo unspecified)	nt	5%	i	nt	8	3
Cn1c(-c2ccc(C(C)(C)C)cc2)n[nH]c1=S	0%	20µM*	-65%[57.5 µM]	-21%	2	?
O=C(Nc1ccc(Br)cc1)c1ccccc1Br	0%	1.1µM*	-17%	5%	4	5
O=c1oc2ccccc2c(N2CCCC2)c1CN1CCCC1	0%	15%	i	-16%	-18	-22
CCc1nc2ccc(C(=O)N3CCCCC3)cn2c1N(CCC(C)C)CCN(C)C	nt	0%	-9%	nt	53*	-11
O/C(=C\c1nc2ccccc2nc1/C=C(\O)c1ccccc1)c1ccccc1	0%	48%	i	?	-5	-67*
Cc1ccc2cc(NC(=O)C3(C)CCN3CC(C)C)ccc2n1 (stereo unspecified)	nt	5%	-22%	nt	1	14
O=C(C[N+]1(CCO)CCOCC1)c1cccs1	nt	7%	nt	nt	nt	nt
CCN(CC)S(=O)(=O)c1ccc(C(=O)NC(=S)N2CCN(c3ccccc3O)CC2)cc1	nt	-10%	-22%	nt	3	4
COc1cccc(NC(=O)Nc2ccc3c(c2)nnn3C)c1	0%	7.9µM*	i	11%	-11	-16
CC(=O)NC1CC2CCCC(C1)N2S(=O)(=O)c1ccccc1 (stereo unspecified)	0%	9%	-4%[57.5 µM]	9%[56.9 µM]	8	14
CC(C)(C)CC(C)(C)NCC(O)COc1ccc2c(c1)CCC2 (stereo unspecified)	nt	-79%	i	-19%	3	-63*
CCCCCCOc1ccc(/C(N)=N/O)cc1	0%	7.1µM*	i	-2%	3	5
COC(=O)[C@@]12CCCCN1[C@H](c1ccc(-c3ccc(Cl)c(Cl)c3)c(OC)c1)[C@H]1C(=O)N(C)C(=O)[C@H]12	0%	-6%	-2%	-14%	-2	-3
COC(=O)c1ccc(-c2ccc(Cl)cc2)nc1C	-1%	2µM*	-44%	-7%	-7	4
COC(=O)c1ccccc1NC(=S)NC(NC(=O)c1ccccc1[N+](=O)[O-])C(Cl)(Cl)Cl (stereo unspecified)	0%	-2%	-15%	10%	-8	-51*
COC(=O)COc1nsnc1N1CCOCC1	0%	-2%	11%	-9%	-1	29
COc1ccc(N2CCN(CCNC(=O)Nc3ccc([N+](=O)[O-])cc3OC)CC2)cc1	3%	-42%	-21%	-19%	-20	-26
COC1=CC(=O)OC(c2ccc(C#N)cc2)C1 (stereo unspecified)	nt	nt	3%	nt	2	-5
N/C(=N\O)c1ccc(N2CCN(c3ncccc3C(F)(F)F)CC2)nc1	0%	3.5µM*	-63%	6%	31*	40
O=C(Nc1ccc(N2CCN(C(=O)c3ccco3)CC2)c(Cl)c1)c1cc2ccccc2o1	0%	-97%	-17%[57.5 µM]	-7%	36*	-1
CN(Cc1ccccc1)c1ccc(C(CC(N)=O)NC(=O)c2ccc(Br)cc2)cc1[N+](=O)[O-] (stereo unspecified)	0%	-56%	-39%	10%	-52	-52*
SMILES	B2AR arrestin	BRCA1 expr up	PTHR1 agonist	RGS4 inh	D3 ag	D3 antag
CCCOC(=O)c1c(NC(=O)/C=C/c2cnn(C)c2C)sc(C(=O)OC)c1C	0%	7%	-2%	0%	17	-77*
CN1CCN(CCC(=O)N/N=C/c2ccccc2F)CC1	0%	-12%	i	5%	8	3
COc1cc(NC(=O)CC2C(=O)N(c3ccccc3)C(=O)N2Cc2ccc(F)cc2)cc(OC)c1 (stereo unspecified)	nt	nt	i	3%	5	nt
C=CCn1cnc2c(NCc3ccccc3)ncnc21	3%	4µM*	-6%	34%	-1	-22
Cc1ccc(/C=C/C(=O)O)cc1S(=O)(=O)NCc1ccco1	0%	-23%	0%	1%	41*	10
CC(=O)c1ccc(NC(=O)C2CC(c3ccc(F)cc3)=NO2)cc1 (stereo unspecified)	0%	1%	-2%	-1%	3	-16
CO[C@@H]1[C@@H](O[C@@H]2O[C@H](C)[C@@H](O[C@H]3C[C@@](C)(O)[C@@H](O)[C@H](C)O3)[C@H](N(C)C)[C@H]2O)[C@@H](CC=O)C[C@@H](C)[C@@H](O[C@@H]2CC[C@H](N(C)C)[C@@H](C)O2)/C=C/C=C/C[C@@H](C)OC(=O)C[C@H]1OC(C)=O	nt	nt	nt	nt	9	nt
CCCCN1C[C@H](CO)Oc2cccc(F)c2S1(=O)=O	nt	16%	24%	48%	-1	-17
CC(O)(c1cccc(F)c1)c1nc(-c2ccncc2)cs1 (stereo unspecified)	nt	-14%	-26%	nt	1	-24
CCN(CC(=O)Nc1ccc2c(c1)OCCO2)C(=O)c1ccc(Cl)cc1Cl	0%	1.8µM*	-54%	2%	-5	-15
Cc1ccc(C)c(COC(=O)CCN=C2NS(=O)(=O)c3ccccc32)c1	0%	17%	i	-23%	3	17
Cc1ccc(-c2nc3ccccc3[nH]2)cc1NC(=S)NC(=O)c1ccccc1Br	-1%	-19%	-81%[57.5 µM]	-13%	-6	-51*
O=C(NC(=S)Nc1cccc2[nH]ncc12)c1ccccc1	0%	10µM*	-6%	-31%	-3	-24
COc1ccc(-n2ncc(C(C)NS(=O)(=O)c3cc(F)ccc3C)c2C)cc1 (stereo unspecified)	0%	-10%	-32%	-6%	-12	-58*
COc1ccc(CCN2C(=O)CCC3=C2CCCC3=O)cc1OC	nt	17%	-15%	nt	-6	0
CCCNC(=O)C1(C)CCCN(Cc2ccc3c(c2)OCO3)C1 (stereo unspecified)	nt	5%	i	nt	-11	-55*
Cc1ccc(C)c(OCCCNCc2ccccc2)c1	0%	-25%	-19%	-12%	-6	-54*
COc1ccc(-c2noc(CCC(=O)N3CCN(c4cccc(Cl)c4)CC3)n2)cc1	0%	1%	-28%	17%	14	53
COC(=O)c1cc(=O)n(-c2ccccc2)c(=Nc2ccccc2)s1	0%	-42%	-55%	-10%	-7	-61*
O=C1C=C(Nc2ccccc2)C(=O)c2ccccc21	0%	?	-37%	17%	-5	-5

Screens from PubChem.
